This is part of a sample that, as a whole, favours compounds with a hit. Of some 79,000 tested, about 15% had one in any assay. No stated cut-off is given here; in the data, active means growth inhibition above about 70%; inactive means the rest.
What was measured:
[1] = NCI Yeast Anticancer Drug Screen. Data for the mec2-1 strain (AID 157); details: S. cerevisiae mec2-1 strain, at 50.0 µM, stronger effect = higher value
How it was run: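 Readout is yeast growth inhibition, normalised to vehicle-treated controls, in the mec2-1 strain exposed to compound.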

[2] = NCI Yeast Anticancer Drug Screen. Data for the sgs1 mgt1 strain (AID 161);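 further: 0% = growth of cultures given vehicle only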; details: S. cerevisiae sgs1 mgt1 strain, at 50.0 µM, stronger effect = higher value
How it was run: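 This yeast growth screen uses a strain with defined DNA-repair lesions; compound-treated growth is compared with vehicle-treated growth.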

[3] = NCI Yeast Anticancer Drug Screen. Data for the cln2 rad14 strain (AID 165);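 further: 0% = growth equal to vehicle treated cultures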; details: S. cerevisiae cln2 rad14 strain, at 50.0 µM, stronger effect = higher value
How it was run: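 Relative to vehicle controls, growth inhibition of compound-treated cln2 rad14 yeast was recorded.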

[4] = NCI Yeast Anticancer Drug Screen. Data for the bub3 strain (AID 167); details: S. cerevisiae bub3 mutant strain, at 50.0 µM, stronger effect = higher value
How it was run: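 Whole-cell yeast assay. The mutant strain was incubated with compounds, and growth inhibition was determined by comparison with vehicle-treated cells.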

[5] = NCI Yeast Anticancer Drug Screen. Data for the mlh1 rad18 strain (AID 175); details: S. cerevisiae mlh1 rad18 strain growth inhibition; at 50.0 µM; stronger effect = higher value
How it was run: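 Test agents were incubated with a yeast strain of defined genotype (DNA damage repair defect). Inhibition of growth was derived by comparison with vehicle-exposed cultures.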

Measured: growth inhibition

CCC(C#N)(CC)c1ccccc1
inactive: [1] 13.4% | [2] 11.1% | [3] 12.7% | [4] -3.2% | [5] 36.3%

C#CC(C)(O)c1ccc(Cl)cc1 (stereo not drawn)
inactive: [1] -2.15% | [2] 8.7% | [3] -7.35% | [4] -26.4% | [5] 2.65%

CC1CCC(C(=O)O)N1 (stereo not drawn)
inactive: [1] 6.5% | [2] 1.7% | [3] 4.45% | [4] -3.2% | [5] 6.65%

Cc1ccc(C(=O)NC2c3ccccc3Oc3ccccc32)cc1
inactive: [1] -7.7% | [2] 4.65% | [3] -12% | [4] 6.85%

NCC(=O)CCC(=O)O
inactive: [1] -3.7% | [2] 0.5% | [3] -4.95% | [4] -0.85% | [5] -1.4%

O=c1cc(-c2ccccc2)[nH]c2c1CCCC2
inactive: [1] -21.4% | [2] -12.2% | [3] -23.8% | [4] 0.95% | [5] -3.5%

O=C1N(C[P+](c2ccccc2)(c2ccccc2)c2ccccc2)CCCN1C[P+](c1ccccc1)(c1ccccc1)c1ccccc1
inactive: [1] 7.4% | [2] 3.55% | [3] 14.9% | [4] 15.1% | [5] 12.3%

C/C(=C\c1cc(Cl)ccc1OCC(=O)O)[N+](=O)[O-]
inactive: [1] 56.1% | [2] 44.5% | [3] 26.9% | [5] 56.2%

OCC1OC(OC2C(O)C(CO)OC2(CO)OC2OC(CO)C(O)C(O)C2O)C(O)C(O)C1O (stereo not drawn)
inactive: [1] -7.95% | [2] -31.8% | [3] -3.15% | [4] -14.2% | [5] -14.7%

O=C(Cc1nc2ccc([N+](=O)[O-])cc2nc1CC(=O)c1ccccc1)c1ccccc1
inactive: [2] -10.5% | [3] 2.75% | [4] 13.2%

O=C(c1ccccc1)C1CCC1
inactive: [1] -5.25% | [2] 10.2% | [3] -17.5% | [4] 7.95% | [5] 6.75%

CCCCC(CC)COC(C)=O (stereo not drawn)
inactive: [1] -13.5% | [2] 2.15% | [3] 5.2% | [4] 12% | [5] 13.8%

CNS(=O)(=O)c1ccc(Cl)c(Cl)c1
inactive: [1] -5.1% | [2] -13.5% | [3] -55% | [4] -25.4% | [5] -40.9%

CC1CCC2C(C)(C)C3CC12CC1OC13C (stereo not drawn)
inactive: [1] -30.4% | [2] 0.7% | [3] 4.95% | [4] 0.65% | [5] -14.5%

O=C(Nc1cc(-c2ccccc2)[nH]n1)c1ccc(Cl)cc1
inactive: [2] 6.05% | [3] -1% | [4] -7.15% | [5] -3.3%

CC1(O)OC(COc2ccc(Cl)cc2)COC1O (stereo not drawn)
inactive: [1] -8.65% | [2] 4.7% | [3] 8.55% | [4] -9.7% | [5] 18.9%

O=C(NCCNC(=O)c1ccc(Cl)cc1Cl)c1ccc(Cl)cc1Cl
inactive: [1] -10.8% | [2] -4% | [3] -42.2% | [4] -1.25% | [5] -20.2%

COCCOCCCl
inactive: [1] -19.3% | [2] -12.5% | [3] -7.95% | [4] -6.5% | [5] -6.7%

CCOC(=O)/C(=C/c1ccc(OC)cc1)N(CC)CC
inactive: [2] -17.4% | [3] 0.5% | [4] -19.1% | [5] -20.4%

CCc1nc(N)nc(N)c1-c1ccc(Cl)cc1
inactive: [1] 2.9% | [2] -4.45% | [3] -42.5% | [4] -14% | [5] -21.2%

COC(=O)c1cccc(Br)c1
inactive: [2] -4.75% | [3] -29.5% | [4] 0.15% | [5] 13.4%

O=C(O)CCCc1ccccc1
inactive: [1] -6.2% | [2] 2.05% | [3] -7.65% | [4] 6% | [5] 11.3%

COc1cc2nc3cc([N+](=O)[O-])ccc3c(Cl)c2cc1OC
inactive: [1] -20.9% | [2] -19.7% | [3] 4.3% | [4] -14.2% | [5] 7.6%

CN(C)C(=O)Oc1cccc([N+](C)(C)C)c1
inactive: [1] -8.2% | [2] 5.95% | [3] -60.9% | [4] 0.2% | [5] -5.35%

CCOc1ccc(/C=C/C(=O)c2ccccc2)cc1
inactive: [1] -15.9% | [2] 24.6% | [3] -20.1% | [4] 22.4% | [5] -19.6%

COc1ccc(C(O)c2ccccc2)cc1 (stereo not drawn)
inactive: [1] -17.4% | [2] -34.9% | [3] -50.2% | [4] -28.1% | [5] -15.2%

CCc1nn(Cc2ccccc2)c2nc(C)c(CCc3ccccc3)c(Cl)c12
inactive: [1] -4.6% | [2] -0.45% | [3] 2.6% | [4] 7.35% | [5] -2.75%

CCNc1nc2c(cnn2C)c(=O)[nH]1
inactive: [1] 28.4% | [2] 4.4% | [3] -34.1% | [4] 28.1% | [5] 29.4%
